40 molecules from PubChem BioAssay (NCATS) can be followed below.

Where “and” joins values, the source holds several entries; their conditions need not be identical. Equal values may be shown once. Results filed as inconclusive are left out. A call without a number means that no potency is given here. Calls of active or inactive are those of the source. Calls follow the shape of the dose curve; as a rule, active = well fitted cell-killing curve with a large enough effect; inconclusive = small, poorly fitted or top-dose-only effect; inactive = flat fitted curve, though single readings scatter.
Potency is read from the fitted curve at half-maximal effect.

This test is described as follows: Cell Viability - LYMP2-013 (AID 970). Also: nearly all actives have a fitted effect of over 55% in size. As to conditions: LYMP2-013 lymphoblastoid cells viability; series mostly up to 92.2 µM. From the text:
NIH Chemical Genomics Center [NCGC]
NIH Molecular Libraries Screening Centers Network [MLSCN]
National Institutes of Environmental Health Sciences [NIEHS]
National Toxicology Program [NTP]
We have developed a 1536-well cell-based assay for quantitative high throughput screening (qHTS) against a number of cell lines to determine in vitro cytotoxicity of small molecules. This particular assay uses a human lymphoblastoid cell line (LYMP2-013) purchased from Coriell Institute for Medical Research.
NCGC Assay Protocol Summary:
The CellTiter-Glo luminescent cell viability assay (Promega) is a homogeneous method to measure the number of viable cells in culture. The end point readout of this assay is based on quantitation of intracellular ATP, an indicator of metabolic activity, using the luciferase reaction. Luciferase catalyzes the oxidation of beetle Luciferin to oxyluciferin and light in the presence of ATP. The luminescent signal is proportional to amount of ATP present.
Using the CellTiter-Glo luminescent cell viability assay, the amount of cellular ATP was measured in the lymphoblastoid cell line with complete culture medium following compound treatment for 24 hours. The assay was performed in opaque white Kalypsys 1536-well plates. In the screen, tetraoctylammonium bromide was used as positive control. Library compounds were measured for their ability to cause acute toxicity in the cell line, as reflected by a decrease in intracellular ATP levels, in a concentration-dependent manner. […] AC50 values were determined from concentration-response data modeled with the standard Hill equation.
qHTS protocol for CellTiter Glo lymphoblastoid cellular assay
[Step] [Parameter] [Value] [Description]
1. Reagent; 5 uL; 2500 lymphoblastoid cells/well
2. Time; 5 hr; 37 C incubation
4. Controls; 23 nL; Tetraoctylammonium bromide 6.4pM to 92 uM
5. Time; 24 hr; 37 C incubation
6. Reagent; 5 uL; CellTiter Glo reagent
7. Time; 30 min; Room Temperature
8. Detection; Luminescence; Viewlux plate reader
Keywords: cell viability, cytotoxicity, lymphoblastoid cell line, luminescence, NTPHTS, NTPHTS_NCGC, NIEHS, DSSTox, MLSMR, MLSCN, NIH Roadmap, qHTS, NCGC
Turning to `Nc1ccc(S(=O)(=O)O)cc1`, the Potency entry is “inactive”.

For the molecule `O=C(/C=C/c1ccc(O)c(O)c1)O[C@@H](C(=O)O)[C@@H](OC(=O)/C=C/c1ccc(O)c(O)c1)C(=O)O`, the Potency entry was “inactive”.

As for `C/C=C\c1ccc(OC)cc1`, the Potency entry was “inactive”.

On to `CCC(C)c1ccccc1O` (stereo not given), for which the Potency entry is “inactive”.

Take `OCCNCCO`: the Potency result was “inactive”.

As for `Cc1ccccc1C`, the Potency result is “inactive”.

Take `CCCCCCCCCCCC(=O)O`: the Potency result is “inactive”.

Turning to `CCO[Si](CCCN)(OCC)OCC`, the Potency entry was “inactive”.

`CN(C)C=O`: the Potency entry is “inactive”.

As for `O=[N+]([O-])c1cccc(Cl)c1Cl`, the Potency result is “inactive”.

In the case of `CCCCCCCCO`, the Potency entry is “inactive”.

Take `O=C1CCc2ccccc2O1`: the Potency entry was “inactive”.

`CC(C)=CCCC(C)CCO` (stereo not given): the Potency result is “inactive”.

In the case of `NC1=NC(S)C2N=CN=C2N1` (stereo not given), the Potency was 20 µM (active).

Turning to `S=C1NC=NC2N=CNC12` (stereo not given), the Potency entry was “inactive”.

As for `O=C(O)CC(C(=O)O)C(CC(=O)O)C(=O)O` (stereo not given), the Potency result was “inactive”.

With `CCC(O)OC(O)CC` (stereo not given), the Potency result was “inactive”.

In the case of `CCCCCCCCCCCCCC(=O)O`, the Potency result was “inactive”.

Turning to `COC(=O)c1ccc(C)cc1`, the Potency result is “inactive”.

On to `CCCCOCCO`, for which the Potency entry is “inactive”.

With `Cc1c(N=C=O)cccc1N=C=O`, the Potency result was “inactive”.

In the case of `Cc1ccc(N)c([N+](=O)[O-])c1`, the Potency entry is “inactive”.

Turning to `c1ccc2c(c1)c1cccc3ccc4cccc2c4c31`, the Potency entry was “inactive”.

For `c1ccccc1`, the Potency entry is “inactive”.

With `CC12CCC(CC1=O)C2(C)C` (stereo not given), the Potency result was “inactive”.

In the case of `O=C(O)c1ccccc1C(c1ccc(O)cc1)c1ccc(O)cc1`, the Potency entry was “inactive”.

`CCCN(CCC)C(=O)SCC`: the Potency result was “inactive”.

In the case of `O=C1c2ccccc2C(=O)C1c1ccc2ccccc2n1`, the Potency result is “inactive”.

In the case of `CCO`, the Potency result was “inactive”.

With `COc1ccc(/C=C/c2cc(OC)cc(=O)o2)cc1`, the Potency entry was “inactive”.

Turning to `C=CCOC(=O)c1ccccc1C(=O)OCC=C`, the Potency result was “inactive”.

Take `CCCCC(CC)CN` (stereo not given): the Potency result is “inactive”.

In the case of `CC1=CC(C)(C)Nc2ccccc21`, the Potency entry was “inactive”.

Consider `Cc1ccc([N+](=O)[O-])c(C)c1`, for which the Potency entry was “inactive”.

With `Cc1cccc([N+](=O)[O-])c1C`, the Potency entry was “inactive”.

Consider `C=CC(=O)OCCOCCOCCOCCOC(=O)C=C`, for which the Potency was 20 µM (active) and 25.1 µM (active).

`CC1(C)CC(N=C=O)CC(C)(CN=C=O)C1` (stereo not given): the Potency result is “inactive”.

Regarding `O=NO`, the Potency entry is “inactive”.

`COc1cc(/C=C/c2ccccc2)oc(=O)c1`: the Potency entry is “inactive”.

In the case of `C=Cc1ccccc1Cl`, the Potency entry is “inactive”.
